Screening results (PubChem)
AHR act – activates the human aryl hydrocarbon receptor; AHR-responsive luciferase reporter cells, luminescence; 2.5% of 320,000 active; activation, % at 5 µM; P35869; in the data active = activation above about 47%;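 also: 0% = vehicle wells and 100% = reference agonist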
Target sequence (P35869 whole entry, looked up): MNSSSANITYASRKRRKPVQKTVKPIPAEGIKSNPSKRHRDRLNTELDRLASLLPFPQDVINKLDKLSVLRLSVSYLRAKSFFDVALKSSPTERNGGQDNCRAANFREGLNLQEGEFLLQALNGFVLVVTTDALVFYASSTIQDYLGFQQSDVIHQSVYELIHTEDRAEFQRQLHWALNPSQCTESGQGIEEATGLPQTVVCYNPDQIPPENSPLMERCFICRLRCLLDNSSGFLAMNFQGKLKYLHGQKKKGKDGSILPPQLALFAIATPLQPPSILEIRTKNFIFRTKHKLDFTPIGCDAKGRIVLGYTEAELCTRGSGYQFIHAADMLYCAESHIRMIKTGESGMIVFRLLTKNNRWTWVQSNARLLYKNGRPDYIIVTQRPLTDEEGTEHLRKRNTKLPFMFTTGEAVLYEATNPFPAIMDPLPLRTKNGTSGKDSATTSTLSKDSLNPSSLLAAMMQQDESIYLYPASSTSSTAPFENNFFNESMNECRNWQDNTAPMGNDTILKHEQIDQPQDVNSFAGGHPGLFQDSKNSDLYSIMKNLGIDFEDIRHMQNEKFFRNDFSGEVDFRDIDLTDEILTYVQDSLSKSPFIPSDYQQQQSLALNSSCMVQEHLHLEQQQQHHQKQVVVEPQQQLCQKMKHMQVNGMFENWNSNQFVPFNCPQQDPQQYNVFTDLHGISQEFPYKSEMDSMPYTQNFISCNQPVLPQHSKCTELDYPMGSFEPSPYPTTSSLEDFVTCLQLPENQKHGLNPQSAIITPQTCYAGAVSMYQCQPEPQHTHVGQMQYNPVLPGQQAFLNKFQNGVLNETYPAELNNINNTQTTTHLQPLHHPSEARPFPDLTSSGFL
DAX1 inh-1 – NR0B1 (DAX1) inhibition; HEK293 Gal4-DAX1 luciferase reporter, luminescence; inhibition, % at 6.75 µM; 0.99% of 340,000 active;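 active = inhibition above the mean over all tested compounds plus 3 SD, cut at about 4.2% in these data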;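 also: 0% = DAX1-transfected cells with DMSO and 100% = empty-vector control cells with DMSO; inhibition shows as a rise in luminescence from relieved DAX1 repression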
hcDAF-12 act – H. contortus DAF-12 activation, primary screen | activation, % at 6.8 µM | HEK293 hcDAF-12 lit1-tk-luc reporter, luminescence; 0% DMSO, 100% Δ7-dafachronic acid | AID 652067 | 1.4% of 370,000 active;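 active = activation above the mean of all tested compounds plus 3 SD, cut at about 5.5% in these data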;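 also: 100% = response to 3 µM Δ7-dafachronic acid high control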
hgDAF12 agonist – activates the H. glycines DAF-12 receptor ligand-binding domain; HEK293 GAL4-hgDAF12 UAS-luciferase reporter, agonist luminescence; normalized to butyrate control; activation, % at 6.8 µM; 1.8% of 370,000 active; AID 687014;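 active = activation above a cutoff set at the mean of all screened compounds plus 3 SD, cut at about 10% in these data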;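 also: 0% = DMSO wells and 100% = sodium butyrate wells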
ssDAF-12 act – S. stercoralis DAF-12 activation, primary screen. HEK293 ssDAF-12/GRIP1 lit1-tk-luc reporter, luminescence; % of 3 µM dafachronic acid response. activation, % at 6.8 µM. 1% of 370,000 active;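 active = activation above the mean over all tested compounds plus 3 SD, cut at about 0.9% in these data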;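 also: 0% = DMSO-only wells and 100% = 3 µM delta7-dafachronic acid wells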
DAX1 inh-2 – DAX1 (NR0B1) inhibition, primary screen | HEK293T StAR-luciferase reporter, SF-1/DAX-1 repression relief | inhibition, % at 6.8 µM | 1.1% of 370,000 active | AID 652010;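 active = inhibition above the mean over all tested compounds plus 3 SD, cut at about 3.6% in these data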;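 also: 0% = DAX-1 cells with DMSO and 100% = cells lacking DAX-1 with DMSO; higher inhibition means more luminescence from relief of DAX-1 repression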
Active calls of the source: *; nt = no result shown. The list is not random: actives were taken first. Their share in the collection is about 5.7%.

SMILES | AHR act | DAX1 inh-1 | hcDAF-12 act | hgDAF12 agonist | ssDAF-12 act | DAX1 inh-2
Cc1ccc(NC(=O)C(=O)NCC2CCCO2)cc1C (stereo not drawn) | 16.2 | 5.8* | 2.1 | 5.3 | -0.2 | 2.7
NS(=O)(=O)c1ccc(CCNC(=O)c2ccc(Cl)c(S(=O)(=O)NCc3ccco3)c2)cc1 | -1.9 | 0.1 | 1.3 | -2.6 | 1.3* | -0.5
Cc1ccc(-n2nnnc2SCn2nnc3ccccc3c2=O)cc1 | 8.7 | 1.6 | 1.4 | 13.1* | -0.2 | 0.2
Cn1c(=O)c2c(ncn2Cc2nnc(N)s2)n(C)c1=O | 1.1 | 0.2 | -0.7 | 0.9 | -0.5 | 0.0
COc1ccc(-c2noc(CCC(=O)N3CCN(c4cccc(OC)c4)CC3)n2)cc1 | nt | -2.0 | -3.2 | 0.4 | -0.9 | -2.0
O=C(Cc1ccccc1[N+](=O)[O-])NCc1ccc(Cl)cc1 | 12.8 | 0.9 | 3.2 | 4.1 | 1.2* | 1.0
CCOCCCNC(=O)c1cc2c(-c3ccc(Cl)cc3)nn(C)c2s1 | 56.1* | -1.6 | 4.7 | 1.6 | -1.3 | -1.1
Cc1cc(C)c2oc(C(=O)N(Cc3ccccc3)c3ccccn3)cc(=O)c2c1 | 3.2 | 6.3* | -2.2 | -2.8 | -1.5 | -0.1
CC1(C)Nc2ccccc2C(=O)N1NC(=O)c1ccccc1 | 2.7 | -0.4 | 5.7* | 5.0 | 0.3 | 1.1
O=C(NC(=S)Nc1ccc(N2CCOCC2)c(Cl)c1)c1cccs1 | 4.7 | 0.1 | 0.3 | 6.3 | -0.8 | -0.3
COc1ccc2cc(-c3cccc4[nH]cc(C)c34)ccc2c1 | nt | nt | 3.0 | -1.3 | 1.5* | -1.1
CC(=O)c1ccc(N(CC(=O)NC2CCCC2)C(=O)CNC(=O)c2cccs2)cc1 | 4.9 | -1.3 | -1.8 | 0.1 | -0.4 | 0.0
COc1ccc(/C=C2\CCc3c2nc2ccccc2c3C(=O)O)cc1OC | 4.8 | -0.3 | 4.4 | 1.2 | -0.4 | 4.3*
CC(=O)c1ccc(NC(=O)/C(=C\c2ccco2)NC(=O)c2ccco2)cc1 | 1.9 | -1.0 | -2.1 | 1.0 | -1.5 | 0.3
COc1cccc(C(=O)N(Cc2ccco2)c2c(N)n(Cc3ccccc3)c(=O)[nH]c2=O)c1 | 0.3 | -0.3 | -1.3 | -0.9 | -1.5 | -0.3
CC(C)[C@H](Nc1ncnc2c1oc1ccccc12)C(=O)O | 10.8 | 2.6 | 5.0 | 1.4 | 0.1 | 0.4
Cc1ccc2c(c1)c(N=Nc1ccc([N+](=O)[O-])cc1)c(O)n2C | 34.9 | 1.0 | 6.0* | -0.4 | -0.2 | -0.1
CC(=O)c1ccc(NC(=O)c2ccc3nc(C)sc3c2)cc1 | -10.0 | 1.8 | 0.9 | 9.6 | 0.7 | 0.3
Fc1ccc(NC(=S)NCc2cccnc2)cc1 | -3.4 | -0.2 | -1.4 | -1.3 | -1.6 | 0.5
COC(=O)C1=C(C)N(Cc2ccc(F)cc2)C(=S)NC1c1ccc(F)cc1 (stereo not drawn) | nt | nt | -1.8 | -2.5 | -1.0 | 0.3
COC(=O)c1ccccc1S(=O)(=O)N1CCC(C(=O)NCC2CCCO2)CC1 (stereo not drawn) | -4.8 | 4.3* | -0.8 | 0.4 | 0.5 | 1.2
CCCc1cc(C(=O)Nc2nccs2)cs1 | 3.6 | 0.4 | 4.3 | 12.0* | -0.5 | 3.1
CCCCOc1ccc(N(CC(=O)NCc2ccccc2)C(=O)c2csnn2)cc1 | 3.7 | -1.2 | 2.5 | 2.8 | -0.3 | 0.3
CC(C)S(=O)(=O)c1csc(C(=O)NN)c1Cl | 5.5 | nt | 0.7 | -0.5 | -1.2 | 1.0
Cc1nnc(SCC(=O)Nc2ccc(Cl)cn2)n1Cc1ccccc1 | 6.4 | 6.0* | -0.6 | -1.2 | -0.9 | -0.5
SMILES | AHR act | DAX1 inh-1 | hcDAF-12 act | hgDAF12 agonist | ssDAF-12 act | DAX1 inh-2
Cc1cccnc1CCNC(=O)CCc1nnc(CCc2ccccc2)o1 | 0.7 | 4.7* | 0.8 | 0.8 | -0.3 | -0.7
CC1CCc2c(sc(/N=C/N(C)C)c2C#N)C1 (stereo not drawn) | 11.7 | 4.7* | 1.2 | 6.0 | -0.6 | -0.1
Cc1nc2cc(NCc3nc4ccccc4n3Cc3ccccc3)ccc2n1C | 27.0 | -1.1 | 1.6 | 4.3 | 0.0 | 3.2
Cc1ccc2[nH]c(O)c(N=O)c2c1 | 10.8 | 4.9* | 0.8 | 0.3 | -0.4 | 0.2
COc1ccccc1CC(=O)Nc1cc(C)ccn1 | nt | 0.2 | 5.0 | 6.3 | 1.3* | 0.9
Cc1ccc(OCC(=O)Nc2ccc(C)c(F)c2)c([N+](=O)[O-])n1 | nt | 1.9 | 1.0 | 7.5 | -0.1 | 3.7*
CCOC(=O)N1CCN(C(=O)c2ccc3c(c2)sc2nc(-c4ccc(OC)cc4)cn23)CC1 | -2.8 | 2.9 | -1.2 | 1.6 | -1.3 | -1.0
CCCCNC(=O)c1ccc(CS(=O)(=O)c2cccc(C(F)(F)F)c2)o1 | 2.8 | 1.7 | -0.1 | -1.2 | -1.6 | -1.1
O=C(c1ccc(Cl)cc1)c1cnc(-c2ccccc2)s1 | nt | 0.5 | 0.0 | 0.2 | -1.2 | -0.3
CC(C)=CCC/C(C)=C/CN1C(=O)N(c2ccc(F)cc2)[C@H]2C[C@@H](c3ccccc3)[C@@H](C)[C@@H](C(=O)N3CCOCC3)C[C@H]21 | nt | nt | -1.5 | -7.0 | -2.2 | -4.5
CN(CCc1ccccn1)C(=O)c1cccnc1Oc1ccccc1 | 0.2 | 6.4* | 0.8 | 0.3 | -1.0 | 0.1
COc1ccc(OC)c(NC(=O)c2cc(OC(C)=O)cc(C(=O)Nc3cc(OC)ccc3OC)c2)c1 | 13.2 | -4.5 | -4.7 | -6.8 | -2.5 | -1.9
O=C(NCc1cc2ccccc2[nH]1)c1ccccc1F | 47.6* | 1.2 | 1.5 | 6.2 | -1.2 | 0.0
CCCC(=O)Nc1nnc(/C=C/c2ccccc2)s1 | 6.2 | 1.1 | 0.5 | 6.8 | -0.1 | 0.1
COC(=O)c1cc(NC(=O)/C=C/c2ccccc2)ccc1O | -3.4 | nt | 0.7 | 11.4* | -1.2 | 0.9
O=C(Cn1cc(C(F)(F)F)ccc1=O)N1CCc2ccccc2C1 | -0.8 | 0.7 | -1.7 | 2.0 | 1.0* | 1.7
Cc1ccc(NC(=O)/C(C#N)=C(\N)C(Cl)(Cl)Cl)nc1 | 45.0 | 8.1* | nt | nt | nt | nt
Cn1c(=S)n(/N=C/c2ccc3c(c2)OCO3)c2ccccc21 | 57.7* | -0.5 | 0.8 | 0.2 | -1.3 | -0.5
COc1ccc(-c2ncc3ccccn23)cc1 | 21.6 | -0.1 | 2.5 | 7.4 | -0.6 | 2.2
COc1cccc(-c2nnc(NC(=O)c3ccco3)s2)c1 | 2.8 | 1.9 | 2.8 | 4.5 | -0.1 | 1.3
Cc1nnc2c(NCC(C)c3ccccc3)nc3ccccc3n12 (stereo not drawn) | nt | -1.2 | -1.1 | 1.1 | -0.2 | -0.6
COCc1nnc(NS(=O)(=O)c2ccc(C)cc2)s1 | -4.9 | 4.4* | 0.7 | 1.3 | -0.5 | 0.0
CC1CCN(Cc2nc(-c3ccccc3)no2)CC1 | 8.4 | 3.5 | 5.4 | 13.2* | -0.6 | 1.3
COc1cc(/C=N/NC(=S)Nc2cccc(C(=O)O)c2)ccc1O | -6.8 | -4.7 | -0.3 | 9.4 | -0.9 | 0.2
CN(C)c1ccc(-c2ccnc3c2CC(C)(C(=O)NCCc2ccccc2)O3)cc1 (stereo not drawn) | nt | nt | -1.4 | 1.9 | -0.8 | -0.4
O=C(c1ccc2c3c(cccc13)CC2)C1CCCN(C(=O)c2ccc[n+]([O-])c2)C1 (stereo not drawn) | 5.2 | -0.1 | -0.8 | -1.1 | -0.9 | -0.2
CCc1ccc2nc3nc(C)cc(C)c3c(N)c2c1 | 68.4* | 0.3 | 2.2 | 3.4 | -0.4 | 0.2
